# Results: PubChem BioAssay (Tox21)
# Where “and” joins values, the source holds several entries; their conditions need not be identical. Equal entries are not always repeated. Results filed as inconclusive are left out. A number with no mark means an inactive call. Calls of active or inactive are those of the source. Calls follow the shape of the dose curve; as a rule, active = well fitted activation curve with a large enough effect in the repeat runs; inconclusive = weak or mixed curves; inactive = no such curve, though single readings can be large or run the other way.
# Molecular target: Nuclear receptor subfamily 1 group I member 2 (Homo sapiens) (UniProt O75469)
# Assay: Human pregnane X receptor (PXR) small molecule agonists, qHTS assay (AID 1346982); also: nearly all actives have a fitted effect of over 35% in size
# Details: PXR-Luc HepG2, CYP3A4 luciferase reporter, 24 h; series mostly up to 92.4 µM; activation: at the top concentration
# From the text: National Center for Advancing Translational Sciences [NCATS]
# NIH Chemical Genomics Center [NCGC]
# U.S. Environmental Protection Agency [EPA]
# National Institutes of Environmental Health Sciences [NIEHS]
# National Toxicology Program [NTP]
# The human pregnane X receptor (hPXR) regulates the expression of several drug metabolizing enzymes and induction of these proteins is a major mechanism for developing drug resistance in cancer. One such key enzyme catalyzing the drug metabolism is cytochrome P450 3A4 (CYP3A4). Changes in CYP3A4 expression affect drug metabolism, thereby reducing the therapeutic efficacy and altering toxicological response to a drug and which finally causes adverse drug interaction. To screen Tox21 libraries for compounds that activate hPXR-mediated CYP3A4 gene expression, PXR-Luc HepG2 cells were used.
# PXR-Luc HepG2 cells were dispensed at 2,000 per well in 5uL of assay medium containing 5% charcoal-stripped FBS into white solid bottom 1536-well plates (Corning Life Sciences, Corning, NY) using a Multidrop Combi (Thermo Scientific, Waltham, MA) dispenser. The assay plates were incubated at 37 C and 5% CO2 for 5hr, and then 23nL of compounds dissolved in DMSO and positive control were transferred using a Pintool station (Wako, San Diego, CA). The assay plates were incubated at 37C and 5% CO2 for 24hr. For luciferase read, 4uL of ONE-Glo reagent (Promega Corporation, Madison, WI) was added to each well of the assay plates using Flying Reagent Dispenser (FRD, Aurora Discovery, San Diego, CA) and incubated the assay plates at room temperature for 30min. The luminescence signal was quantified using a ViewLux plate reader (Perkin Elmer, Shelton, CT).
# % is scaled to controls: 0 for no effect and ±100 for the full control effect; potency is read from the fitted curve at half-maximal effect.
# Sequence of Nuclear receptor subfamily 1 group I member 2 (Homo sapiens) (O75469 whole entry, looked up): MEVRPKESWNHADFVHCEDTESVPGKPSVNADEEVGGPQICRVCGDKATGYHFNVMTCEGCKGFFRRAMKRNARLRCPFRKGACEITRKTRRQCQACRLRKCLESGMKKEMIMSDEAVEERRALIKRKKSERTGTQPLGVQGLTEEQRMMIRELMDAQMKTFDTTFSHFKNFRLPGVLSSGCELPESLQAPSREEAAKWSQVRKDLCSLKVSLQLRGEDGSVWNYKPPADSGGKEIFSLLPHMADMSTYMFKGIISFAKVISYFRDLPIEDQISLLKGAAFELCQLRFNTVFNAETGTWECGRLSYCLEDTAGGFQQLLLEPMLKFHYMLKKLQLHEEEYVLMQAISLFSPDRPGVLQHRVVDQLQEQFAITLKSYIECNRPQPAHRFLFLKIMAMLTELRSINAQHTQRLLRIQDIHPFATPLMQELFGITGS
SMILES,activation,Potency
Cc1cc(C2CCCCC2)n(O)c(=O)c1,-18.3% [at 42.5 µM],–
C[C@@H]1C[C@H]2[C@@H]3CCC4=CC(=O)C=C[C@]4(C)[C@@]3(Cl)[C@@H](O)C[C@]2(C)[C@@]1(OC(=O)c1ccco1)C(=O)CCl,–,26.6 µM (active)
CCCCN(CCCC)c1ccc(C(=O)c2ccccc2C(=O)O)c(O)c1,–,61.7 µM (active)
Cc1oc(-c2ccccc2)nc1CCC(=O)c1ccc(CC2SC(=O)NC2=O)cc1 (stereo not given),6.8% [at 42.5 µM],–
CCN(CCC#N)c1ccc(N=Nc2c(Cl)cc([N+](=O)[O-])cc2Cl)cc1,–,12.2 µM (active)
Cc1cc(O)c(Cl)c(C)c1Cl,-2.95%,–
O=C(Oc1ccccc1)c1ccccc1C(=O)Oc1ccccc1,7.88%,–
CCc1cc(Cc2cc(CC)c(N)c(CC)c2)cc(CC)c1N,–,21.7 µM (active)
NC(=O)CC[C@@H]1NC(=O)[C@H](Cc2ccccc2)NC(=O)[C@H](Cc2ccc(O)cc2)NC(=O)CCSSC[C@@H](C(=O)N2CCC[C@H]2C(=O)N[C@@H](CCCN=C(N)N)C(=O)NCC(N)=O)NC(=O)[C@H](CC(N)=O)NC1=O,-1.31% [at 42.5 µM],–
Oc1cccc(-c2c3nc(c(-c4cccc(O)c4)c4ccc([nH]4)c(-c4cccc(O)c4)c4nc(c(-c5cccc(O)c5)c5ccc2[nH]5)CC4)C=C3)c1,-6.25% [at 42.5 µM],–
CC(C)c1ccc2c(c1)CC[C@H]1[C@](C)(CN)CCC[C@]21C,–,19.3 µM (active)
NNc1nc(-c2ccccc2)cs1,–,31.5 µM (active)
CCCCCCCC/C=C\CCCCCCCCOCCO,–,3.98 µM (active)
S=c1[nH]c2ccccc2s1,–,30.6 µM (active)
O=C1CCCc2c1cc1ccc3cccc4ccc2c1c34,–,17.4 µM (active)
Nc1ccc2cc(S(=O)(=O)O)cc(O)c2c1N=Nc1ccccc1C(F)(F)F,10.6%,–
O=c1cc(-c2ccc(O)cc2)oc2cc(O)cc(O)c12,–,24.7 µM (active) and 24.3 µM (active)
OC1(c2ccc(Cl)c(C(F)(F)F)c2)CCN(CCCC(c2ccc(F)cc2)c2ccc(F)cc2)CC1,-39.3% [at 42.5 µM],–
CCC(C)(C)C1CCCCC1OC(C)=O (stereo not given),-1.85%,–
CN(C)c1ccc(C2(c3ccc(N(C)C)cc3)OC(=O)c3cc(N(C)C)ccc32)cc1,2.92%,–

SMILES,activation,Potency
Oc1c(Cl)cc(Cl)c2cccnc12,–,26.6 µM (active)
O=c1[nH]cnc2nc[nH]c12,-4.18% [at 42.5 µM],–
Cc1cc(O)c2ccccc2c1O,-50.7% [at 42.5 µM],–
Oc1ccc(Cl)cc1Sc1cc(Cl)ccc1O,–,27.3 µM (active)
CSc1ccc2c(c1)C(N1CCN(C)CC1)Cc1ccccc1S2 (stereo not given),-2.32% [at 42.5 µM],–
CO[Si](CCCNc1ccccc1)(OC)OC,1.41%,–
CC(C)(C)C1CCC(CC2=C(O)c3ccccc3C(=O)C2=O)CC1 (stereo not given),–,29.8 µM (active)
O=C(c1ccc(F)cc1)C1CCN(CCn2c(=O)[nH]c3ccccc3c2=O)CC1,-9.58% [at 42.5 µM],–
Cc1ccc(O)c2ncccc12,–,3.35 µM (active)
CCCC(C)c1ccccc1O (stereo not given),22.3%,–
O=C1c2ccccc2Cc2ccccc21,–,27.5 µM (active)
CCCC/C=C/CCCCO,-3.93%,–
O=C(N/N=C/c1ccccc1O)c1ccncc1,7.08% [at 42.5 µM],–
NNC(=O)c1cccc(C(=O)NN)c1,18.4%,–
NC(=O)C1(N2CCCCC2)CCN(CCCN2c3ccccc3CCc3ccc(Cl)cc32)CC1,–,1.33 µM (active)
C=CC(=O)OCC(CO)(COCC(COC(=O)C=C)(COC(=O)C=C)COC(=O)C=C)COC(=O)C=C,–,1.91 µM (active)
CCCCCCCCCCCCCCCCCC[N+](C)(C)Cc1ccccc1,–,1.55 µM (active)
CC[C@@]1(O)C(=O)OCc2c1cc1n(c2=O)Cc2cc3c(CN(C)C)c(O)ccc3nc2-1,-28.8% [at 42.5 µM],–
CCCCCCCCCCC=O,3.8%,–
O=C(NO)C1(NS(=O)(=O)c2ccc(Oc3ccc(F)cc3)cc2)CCOCC1,-2.79%,–
